This note sets out measurements from PubChem BioAssay AID624305 (National Center for Advancing Translational Sciences (NCATS), 2012).

Inconclusive results are not listed. A call without a number means that no potency is given here. Values without a mark were called inactive. Active and inactive are the calls of the source. The call rests on the fitted dose curve; in most records, active means well fitted activation curve with a large enough effect; inconclusive means small, poorly fitted or top-dose-only effect; inactive means no such curve, though single readings can be large or run the other way.

The nature of the assay: qHTS assay for re-activators of p53 using a Luc reporter: Hit Validation. Further: nearly all actives have a fitted effect of over 75% in size. A digest of the protocol: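 Hit confirmation with a 1:5 dilution series, at 37 deg C for 24 hrs, in H1299 cells co-expressing temperature-sensitive p53-A138V and p53-responsive luciferase. Nocodazole served as control; luminescence read after 10 min with detection reagent.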
In general terms: qHTS replaces the single test concentration by a dilution series.
Potency means the concentration at half of the fitted maximal effect.

Take `CCCCC(=O)Nc1cccc(NC(=S)NC(=O)Cc2ccccc2)c1`: the Potency entry is “inactive”.
Consider `CCCCc1ccc(NC(=S)N2CCCC(CO)C2)cc1` (stereo unspecified), for which the Potency was 651 nM (active).
As for `O=C(Nc1ccc(Cl)cc1C(F)(F)F)c1ccccc1`, the Potency result was “inactive”.
On the same count and under the same terms, under `Cc1nc2ccccc2nc(C)c1=NOCc1ccccc1Cl` stands “inactive”; under `COc1ccc([N+](=O)[O-])cc1NC(=O)CSCc1ccc(Br)cc1`, “inactive”; under `COC(=O)c1nn(-c2ccc(-c3ccccc3)cc2)cc1O`, 92 nM (active).
`COCC(C)NC(=O)C1CC(=O)N(c2ccc(C)cc2)C1` (stereo unspecified): the activation is -21.3% [at 9.22 µM].
Take `COc1ccc2oc(C(=O)Nc3nc(C)cs3)c(C)c2c1`: the Potency is 1840 nM (active).
Turning to `CC(C)(C)c1ccc(/C=N/Nc2ccc(C(=O)O)cc2)cc1`, the Potency result is “inactive”.
The same measure, in the same setting: under `c1ccc2cc3c(NCCN4CCOCC4)ccnc3cc2c1` stands “inactive”; under `Cc1ccn2c(c1)nc(=S)n2C(=O)c1ccccc1`, 731 nM (active); under `Cc1c(C(=O)N(C)c2ccccc2Cl)cnn1-c1ccccc1`, “inactive”.
Regarding `S=C(Nc1ccccc1)Nc1nc2ccccc2n1CCOc1ccc(Br)cc1`, the Potency entry is “inactive”.
On the same count and under the same terms, under `Cc1csc(NC(=O)/C=C/c2ccco2)n1` stands 10300 nM (active); under `CS(=O)(=O)n1nc(-c2ccc(Cl)cc2)nc1SCc1ccccc1`, 20600 nM (active).
As to `Cc1noc(C)c1C(=O)Nc1nc(-c2ccc(F)cc2)cs1`, the activation is -25% [at 9.22 µM].
For `CCc1ccc2c(CN(CC)Cc3nc4ccccc4c(=O)[nH]3)cc(=O)oc2c1`, the activation was -11.9% [at 9.22 µM].
`CC12CN(C(=O)c3cccc([N+](=O)[O-])c3)C3(C#N)CC1CCC23C` (stereo unspecified): the Potency result is “inactive”.
The same measure, in the same setting: with `Cc1ccc(C(=O)NC2CC2)cc1S(=O)(=O)N1CCOCC1` the entry was “inactive”.
On the same count and under the same terms, under `CCc1ccc2[nH]c(=O)c(CN(CCN(CC)CC)C(=O)NC3CCCCC3)cc2c1` stands “inactive”.
As to `Cc1cccc(N/C=C/C(=O)c2cccs2)c1C`, the Potency is 65.1 nM (active).
As to `O=C(c1ccco1)n1c(=S)nc2ccccn21`, the Potency is 7310 nM (active).
Turning to `COc1ccc(-c2csc(NCc3ccco3)n2)cc1C`, the Potency was 18400 nM (active).
Consider `CCOC(=O)c1c(C)[nH]c(C(=O)CSc2ccccc2)c1C`, for which the Potency is 517 nM (active).
Same read-out and setting: under `C/C(CC(C)C)=N\NC(=O)Nc1ccccc1` stands “inactive”; under `O=C(Cn1cc2c(n1)CCCCC2)NC1CCCCCC1`, “inactive”.
Same read-out and setting: with `COc1ccc2cc3c(N)nn(C(=O)c4ccc(Cl)c([N+](=O)[O-])c4)c3nc2c1` the entry was “inactive”.
Turning to `CCCCNC(=S)N(Cc1c(C)noc1C)c1ccccc1`, the Potency entry was “inactive”.
For `COc1ccc(-c2cc(C(F)(F)F)nc(-n3ccnc3C)n2)cc1`, the Potency result was “inactive”.
The same measure, in the same setting: with `CC(/C=C/c1ccccc1)=N/O` the entry was “inactive”; with `O=C(CNc1ccccc1)N/N=C/c1c[nH]c2ccccc12`, “inactive”; with `CCN1C(=S)SC(=O)C1=C1C=C(C)N(CCO)C(C)=C1`, 1300 nM (active).
Take `CS(=O)(=O)N1CCC(C(=O)Nc2cc(Cl)c(Cl)cc2Cl)CC1`: the Potency entry is “inactive”.
Consider `O=S(=O)(N/N=C/c1ccccc1OCc1ccc(Cl)cc1)c1ccccc1`, for which the Potency entry is “inactive”.
On the same count and under the same terms, with `O=c1cc(-c2ccc3c(c2)OCCO3)oc2ccc(Cl)cc12` the figure was 820 nM (active).
On the same count and under the same terms, under `COCc1[nH]nc2c1C(c1cccc(OC)c1)C(C#N)=C(N)O2` (stereo unspecified) stands “inactive”.
On the same count and under the same terms, under `Cc1cc(C(=O)COC(=O)c2ccc(O)cc2)c(C)n1CC(F)(F)F` stands 20600 nM (active); under `Cc1ccc(C(=O)CN2C(=O)NC3(CCCCC3C)C2=O)s1` (stereo unspecified), “inactive”.
`CC(C)(C)c1ccc(S(=O)(=O)N2CCSC2)cc1`: the activation is -4.43% [at 9.22 µM].
As to `C/C(=N/NC(=O)c1ccc2c(c1)OCO2)c1ccc(NC(=O)C(F)(F)F)cc1`, the Potency was 9200 nM (active).
Same read-out and setting: under `Clc1ccc(OCc2nc(-c3ccccn3)n[nH]2)cc1` stands “inactive”.
Same read-out and setting: under `O=C(N/N=C\c1cc(Cl)ccc1O)c1ccc(S(=O)(=O)N2CCCCC2)cc1` stands “inactive”.
For `Cc1ccc(NC(=S)NC(=O)c2cccs2)cc1F`, the Potency is 9200 nM (active).
As to `O=C(c1ccccc1)n1c(=S)nc2ccccn21`, the Potency is 164 nM (active).
The same measure, in the same setting: with `C=CCn1c(C)cc(C(=O)CSc2nc3ccccc3o2)c1C` the figure was 731 nM (active); with `O=[N+]([O-])c1cc(C(F)(F)F)ccc1NCCc1c[nH]c2ccccc12`, “inactive”; with `CN(Cc1ccccc1)C(=O)CNC(=O)Cn1cnc2ccccc2c1=O`, “inactive”.
Same read-out and setting: with `CCc1ccc(NC(=O)c2cnn3ccccc23)cc1` the figure was 920 nM (active); with `CCn1c(=O)c2ccccc2n(Cc2ccccc2C)c1=O`, “inactive”; with `O=C(O)C1C2C=CC(C2)C1C(=O)Nc1ccccc1Br` (stereo unspecified), “inactive”.
In the case of `Cc1ccc(NC(=O)c2ccc(OC(=O)COc3ccc(Cl)c(C)c3)cc2)cc1`, the Potency was 9200 nM (active).
The same measure, in the same setting: with `COc1cccc(/C=C2\Oc3ccc(O)cc3C2=O)c1O` the entry was “inactive”.
On to `C/C(=N/NC(=S)Nc1ccccc1)c1ccc2c(c1)OCO2`, for which the Potency result was “inactive”.
The same measure, in the same setting: under `Cc1ccc(NC(=O)Nc2ccccc2)c(Br)c1` stands 8200 nM (active); under `N#C/C(Cn1c[n+](NC(=O)Nc2ccccc2)cn1)=N/O`, “inactive”; under `O=C(NC(=S)NC1CCCCC1)c1ccccc1[N+](=O)[O-]`, “inactive”.
Take `CN(C)c1ccc(/C=N/Nc2nncc3ccccc23)cc1`: the Potency is 366 nM (active).
Take `O=[N+]([O-])c1ccc(NC(=S)NCCc2ccc(F)cc2)cc1`: the Potency entry was “inactive”.
For the compound `COc1cccc(N(C(=O)c2nc3nccc(C)n3n2)c2nc3ccccc3s2)c1`, the Potency is 7310 nM (active).
Same read-out and setting: under `Cc1ccccc1-c1noc(N)c1C#N` stands “inactive”; under `CC1CC1C(=O)Nc1nc2ccc(S(C)(=O)=O)cc2s1` (stereo unspecified), “inactive”; under `Clc1ccc(OCc2cc(-c3ccccc3)no2)c(Cl)c1`, 1160 nM (active).
With `O=c1oc(-c2ccc(O)c(O)c2)cc2cc(O)cc(O)c12`, the Potency was 11600 nM (active).
The same measure, in the same setting: with `O=C(C1CCCN1S(=O)(=O)c1ccc(Cl)cc1)N1CCOCC1` (stereo unspecified) the entry was “inactive”; with `CC(=O)Nc1ccc(Nc2cc(C)nc3c(-c4ccccc4)cnn23)cc1`, 116 nM (active); with `Cc1ccc(CCc2nnc(SCC(=O)Nc3cccc(Cl)c3)n2-c2ccccc2)o1`, “inactive”.
In the case of `CCOC(=O)c1c(C)[nH]c(C(=O)OCCOc2ccccc2C)c1C`, the Potency was 1300 nM (active).
As for `Cc1ccc(C(=O)Nc2ncc3c(n2)CC(c2ccco2)CC3=O)cc1` (stereo unspecified), the Potency entry is “inactive”.
For the compound `COc1ccc(-c2nnc(-c3ccc(Br)o3)o2)cc1OC`, the Potency entry was “inactive”.
`Cc1ccc2nc(NC(=O)c3ccc(Cl)s3)sc2c1`: the Potency is 731 nM (active).
For `OCCNc1nc(NCc2ccccc2)c2ccccc2n1`, the activation was -3.8% [at 9.22 µM].
For the compound `COCCSc1nnc(NC(=O)CCS(=O)(=O)c2ccccc2)s1`, the activation was -38.9% [at 9.22 µM].
For the compound `CCOc1ccc(OCc2cccc(C(=O)N3CCCC3)c2)cc1`, the Potency was 517 nM (active).
With `Cc1cc(C(=O)COC(=O)c2cccc(O)c2)c(C)n1C1CC1`, the Potency was 130 nM (active).
As for `Cc1ccc(NC(=O)c2ccc3nc[nH]c3c2)cc1C`, the Potency is 23100 nM (active).
Turning to `c1ccc(-c2cc3cc4c(cc3cn2)OCO4)cc1`, the Potency was 11600 nM (active).
